Eight compounds from PubChem BioAssay (NCI) can be followed below.

The structures appear in SMILES notation. Compounds without any hit were thinned out: in the full panel of roughly 83,000, 20% have a hit.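 For each line, cells grew in 96-well plates with the test compound present at a single concentration for 48 hours.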 Unmarked numbers belong to inactive results. The source made the active and inactive calls. Rule for the calls: active = growth percent below 10; inactive = the rest.

Among the test systems are SK-MEL-2 melanoma; EKVX NSCLC; SN12C renal; UO-31 renal; ACHN renal; CAKI-1 renal; A498 renal; MOLT-4 leukemia; SR leukemia; RPMI-8226 leukemia; OVCAR-8 ovarian; OVCAR-5 ovarian; OVCAR-4 ovarian; SK-OV-3 ovarian; IGROV1 ovarian; OVCAR-3 ovarian; HS 578T breast; NCI/ADR-RES ovarian; TK-10 renal; CCRF-CEM leukemia.
Assay in all cases: NCI-60 one-dose screen, 48 h (100 = growth as untreated, 0 = no growth, -100 = all killed)
Settings in all cases: 10 µM

`COc1ccc(-c2n[nH]nc2-c2cc(OC)c(OC)c(OC)c2)cc1`: the growth in the assay with SK-MEL-2 melanoma is 21.2%; with EKVX NSCLC it was 54.4%; in the assay with SN12C renal it was 25%; in the assay on UO-31 renal, 44.3%; with ACHN renal it was 41.2%; in the assay on CAKI-1 renal, 27.6%. Moreover, the growth is -12.9% (active) with A498 renal; 6.91% (active) in the assay with MOLT-4 leukemia; 7.33% (active) in the assay on SR leukemia; 4.71% (active) with RPMI-8226 leukemia; 21.8% in the assay with OVCAR-8 ovarian; 43.3% with OVCAR-5 ovarian. The growth was 35.4% with OVCAR-4 ovarian; 48.6% with SK-OV-3 ovarian; 4.66% (active) with IGROV1 ovarian; -33.3% (active) with OVCAR-3 ovarian; 12.2% in the assay with HS 578T breast; -28.8% (active) in the assay on NCI/ADR-RES ovarian.

As for `OCC1OC(n2cnc3c(NCc4ccco4)ncnc32)C(O)C1O` (configuration not stated), the growth was 76% in the assay with SK-MEL-2 melanoma; 65.3% with EKVX NSCLC; 7.6% (active) in the assay on SN12C renal; 41.4% with TK-10 renal; 4.08% (active) with ACHN renal; 14.1% with CAKI-1 renal. Further, the growth is 9.69% (active) in the assay on A498 renal; 6.74% (active) in the assay with CCRF-CEM leukemia; -4.64% (active) in the assay on MOLT-4 leukemia; 5.19% (active) with SR leukemia; 50.8% in the assay with RPMI-8226 leukemia; 0.871% (active) in the assay with OVCAR-8 ovarian. Besides, the growth in the assay with OVCAR-5 ovarian is 28.8%; in the assay with OVCAR-4 ovarian, 23%; in the assay on SK-OV-3 ovarian it was -2.77% (active); in the assay with IGROV1 ovarian it was -3.86% (active); in the assay on OVCAR-3 ovarian, -41.7% (active); in the assay with HS 578T breast it was 11.5%. The growth in the assay with NCI/ADR-RES ovarian was 12.7%.

In the case of `COc1ccc(N(C)c2ncnc3occ(C)c23)cc1`, the growth in the assay with SK-MEL-2 melanoma was -4.77% (active); with EKVX NSCLC it was 42.1%; with SN12C renal, 34%; in the assay with UO-31 renal, 26.5%; in the assay on ACHN renal, 29%; with CAKI-1 renal, -6.13% (active). For the same compound, the growth in the assay with CCRF-CEM leukemia was -20.9% (active); in the assay with MOLT-4 leukemia, -1.42% (active); in the assay on SR leukemia, -36.1% (active); in the assay with RPMI-8226 leukemia, -36.1% (active); in the assay on OVCAR-8 ovarian it was -21.9% (active); in the assay on OVCAR-5 ovarian it was 28.1%. For the same compound, the growth with OVCAR-4 ovarian was 40.2%; in the assay with SK-OV-3 ovarian, 19.9%; in the assay on IGROV1 ovarian, -11.1% (active); with OVCAR-3 ovarian it was -39.9% (active); in the assay with HS 578T breast, 110%; in the assay with NCI/ADR-RES ovarian it was -16.2% (active).

Take `COc1cc(C2CC(c3ccccc3)=NN2C(C)=O)cc(OC)c1OC` (configuration not stated): the growth in the assay on SK-MEL-2 melanoma is 47.6%; in the assay on EKVX NSCLC it was 51%; in the assay on SN12C renal, 63.5%; with UO-31 renal, 58.1%; in the assay with ACHN renal it was 54.9%; in the assay on CAKI-1 renal, 38.8%. Also, the growth is 50.6% in the assay on A498 renal; 29% in the assay on MOLT-4 leukemia; 28.1% in the assay on SR leukemia; 81.7% with RPMI-8226 leukemia; 51.2% in the assay on OVCAR-8 ovarian; 92.3% in the assay with OVCAR-5 ovarian. Moreover, the growth was 78.5% with OVCAR-4 ovarian; 47.5% in the assay on SK-OV-3 ovarian; 24.6% in the assay with IGROV1 ovarian; -10.7% (active) with OVCAR-3 ovarian; 48.4% in the assay with HS 578T breast; 11.1% in the assay with NCI/ADR-RES ovarian.

As for `c1ccc(/C(=N\Nc2ccc3ccccc3n2)c2ccccn2)cc1`, the growth was -9.63% (active) in the assay on SK-MEL-2 melanoma; 15.1% in the assay on EKVX NSCLC; 18.5% with SN12C renal; 13.7% with UO-31 renal; 0.2% (active) with ACHN renal; -2.91% (active) in the assay with CAKI-1 renal. Further, the growth in the assay on A498 renal is -47.3% (active); with CCRF-CEM leukemia, -39% (active); in the assay on MOLT-4 leukemia it was -21.8% (active); in the assay with SR leukemia, -23.6% (active); in the assay with RPMI-8226 leukemia, 9.21% (active); in the assay with OVCAR-8 ovarian, 11.1%. Besides, the growth was 51.1% in the assay on OVCAR-5 ovarian; 10.1% in the assay with OVCAR-4 ovarian; 20.5% in the assay on SK-OV-3 ovarian; 2.49% (active) with IGROV1 ovarian; 22.1% in the assay on OVCAR-3 ovarian; 14.7% with HS 578T breast. Also, the growth with NCI/ADR-RES ovarian was 11.4%.

Regarding `COc1ccc(Cl)cc1Nc1nc(C(F)(F)F)ccc1C(=O)N/N=C/c1ccc(Cl)cc1`, the growth is 26.4% in the assay with SK-MEL-2 melanoma; 56.6% in the assay on EKVX NSCLC; 49% with SN12C renal; 18.8% in the assay with UO-31 renal; 36.8% in the assay with ACHN renal; 13.3% in the assay with CAKI-1 renal. Further, the growth in the assay on A498 renal is -35.2% (active); in the assay with CCRF-CEM leukemia it was 1.78% (active); with MOLT-4 leukemia it was 1.89% (active); in the assay on SR leukemia, -0.906% (active); in the assay on RPMI-8226 leukemia, 20.4%; with OVCAR-8 ovarian it was 46.8%. The growth in the assay on OVCAR-5 ovarian was 57.2%; in the assay with OVCAR-4 ovarian, 27.6%; in the assay on SK-OV-3 ovarian, 44.5%; in the assay on IGROV1 ovarian, 45.2%; with OVCAR-3 ovarian it was -34.7% (active); with HS 578T breast it was 3.13% (active). Besides, the growth with NCI/ADR-RES ovarian is 41%.

Take `CCOC(=O)Cn1c(=O)c2sc3ncccc3c2n2nnc(-c3ccccc3)c12`: the growth with SK-MEL-2 melanoma is 103%; with EKVX NSCLC, 104%; with SN12C renal, 97.4%; in the assay on TK-10 renal, 132%; in the assay on ACHN renal, 95.5%; with CAKI-1 renal it was 93.4%. Besides, the growth with A498 renal was 152%; with CCRF-CEM leukemia, 86.3%; in the assay with MOLT-4 leukemia, 89.6%; with SR leukemia, 93.5%; in the assay on RPMI-8226 leukemia it was 94.7%; in the assay on OVCAR-8 ovarian, 102%. The growth was 105% in the assay with OVCAR-5 ovarian; 101% in the assay with OVCAR-4 ovarian; 94% in the assay on SK-OV-3 ovarian; 120% with OVCAR-3 ovarian; 112% in the assay on HS 578T breast; 105% in the assay on NCI/ADR-RES ovarian.

For the compound `N#Cc1cnn(C(=O)c2nn(-c3ccc(Cl)cc3)cc2O)c1N`, the growth is 1.93% (active) with SK-MEL-2 melanoma; 1.5% (active) in the assay with EKVX NSCLC; 26.5% with SN12C renal; -3.61% (active) in the assay on UO-31 renal; 11.4% in the assay on ACHN renal; -34.4% (active) in the assay with CAKI-1 renal. Also, the growth in the assay with CCRF-CEM leukemia was -10.1% (active); with MOLT-4 leukemia, -14.4% (active); in the assay on SR leukemia, -35.5% (active); in the assay on RPMI-8226 leukemia, -37% (active); with OVCAR-8 ovarian it was 10.1%; with OVCAR-5 ovarian, 30.6%. For the same compound, the growth with OVCAR-4 ovarian was 18.8%; with SK-OV-3 ovarian it was 8.44% (active); with IGROV1 ovarian, 12.5%; with OVCAR-3 ovarian, -0.517% (active); with HS 578T breast, 75.9%; with NCI/ADR-RES ovarian, 3.25% (active).
